Assay outcomes (PubChem)
ClpP mod: qHTS Assay for Activators of ClpP. 1.9% of 340,000 active. purified B. subtilis ClpP, FRET peptide cleavage, 20 min. Potency, µM (highest dose often 57.5 µM). ATP-dependent Clp protease proteolytic subunit (Bacillus subtilis (strain 168)), P80244; active = well fitted falling curve with a large enough effect; inconclusive = small, poorly fitted or top-dose-only effect; inactive = no such curve, though single readings can be large or run the other way; note: the source files actives as falling curves though it sought activators and does not explain the sign; nearly all actives have a fitted effect of over 65% in size
Target sequence (P80244 whole entry, looked up): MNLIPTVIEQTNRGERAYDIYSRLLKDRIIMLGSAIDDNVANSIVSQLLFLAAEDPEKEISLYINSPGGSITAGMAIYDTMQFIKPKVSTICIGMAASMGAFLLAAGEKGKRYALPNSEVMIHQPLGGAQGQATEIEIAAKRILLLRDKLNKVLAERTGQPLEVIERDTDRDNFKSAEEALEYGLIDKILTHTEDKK
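Buffer: 100 mM Tris/HCl pH8, 100 mM KCl, 0.05% low protease BSA, 2.5% glycerol, 0.01% Tween-20. ClpP 10 microg/mL final; 20 min RT; delta FRET normalized to ADEP and DMSO controls.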
D3 ag: activates the human D3 dopamine receptor | 0.58% of 410,000 active | P35462 | max activation, % | AID 652048 | D3R DiscoveRx beta-arrestin cells, luminescence, 90 min; in the data active = max activation above about 30%
Target sequence (P35462 whole entry, looked up): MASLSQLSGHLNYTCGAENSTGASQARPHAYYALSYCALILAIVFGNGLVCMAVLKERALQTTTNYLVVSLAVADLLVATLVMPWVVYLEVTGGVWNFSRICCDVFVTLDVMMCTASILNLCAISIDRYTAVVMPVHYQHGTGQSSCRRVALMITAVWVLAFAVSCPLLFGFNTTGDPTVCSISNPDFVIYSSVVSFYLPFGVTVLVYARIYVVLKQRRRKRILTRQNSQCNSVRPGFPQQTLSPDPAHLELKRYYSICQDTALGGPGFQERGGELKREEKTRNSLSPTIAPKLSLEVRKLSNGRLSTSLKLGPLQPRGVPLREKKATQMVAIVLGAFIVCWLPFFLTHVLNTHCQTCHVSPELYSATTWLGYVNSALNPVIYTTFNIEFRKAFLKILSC
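Cells at 1500/well, incubated overnight, then treated with pinned compounds (dopamine as control) for 90 min at 37 degrees C. DiscoveRx reagent added for 30 - 60 minutes at room temperature; luminescence read.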
TDP1 cell noCPT: qHTS for Inhibitors of human tyrosyl-DNA phosphodiesterase 1 (TDP1): qHTS in cells in absence of CPT; DT40 Tdp1-/- hTDP1 cells, no CPT, ATP luminescence, 48 h; AID 686978, 2013; 15% of 420,000 active; Potency, µM (highest dose often 46.2 µM), hits mostly inhibitors; note: nearly all actives have a fitted effect of over 55% in size
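Growth kinetics read by CellTiter-Glo luminescence after ≥48 hr at 37 °C. Cells: DT40 Tdp1-/- stably carrying human TDP1, 400 per well, compound exposure in the absence of CPT (DMSO vehicle).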
TDP1 cell CPT: growth inhibition of DT40 Tdp1-/-;hTDP1 cells with camptothecin (screen for TDP1 inhibitors) | Potency, µM (series often up to 46.2 µM), hits mostly inhibitors | AID 686979 | chicken DT40 Tdp1-/-;hTDP1 cells + 20 nM CPT, ATP luminescence, 48 h | 12% of 420,000 active; note: nearly all actives have a fitted effect of over 55% in size
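Cell growth measured by CellTiter-Glo luminescence after a minimum 48 h, 37 C compound exposure with 20 nM CPT in Tdp1-knockout DT40 cells stably expressing hTDP1, seeded 400/well; qHTS titration format.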
DRD3 antagonist: blocks the human D3 dopamine receptor; P35462; D3R cells, DiscoveRx beta-arrestin luminescence, antagonist mode; hits give low values; max response, negative = inhibition, %; 2.5% of 360,000 active; AID 652054; in the data active = max response below about -50%; inconclusive = no clear call, values can overlap the other calls
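Cells plated overnight at 1500 cells/well, then exposed to library compounds with dopamine controls for 90 minutes at 37 degrees C. DiscoveRx reagent added for 30–60 minutes at room temperature; luminescence read, quantitative HTS format.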
IL1B secr inh: inflammasome signaling inhibition, IL-1 beta readout; 4.7% of 360,000 active; THP-1 LPS/ATP IL-1B secretion, AlphaLISA, 16 h; hits give low values; activity change, % at 57.5 µM; in the data active = activity change below about -50%; inconclusive = mostly about -30% to -49%
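THP-1 cells pretreated 1 hr with compounds (up to 57.5 uM final), then stimulated with LPS (250 ng/mL final) plus ATP (1.25 mM final); secreted IL-1B measured by AlphaLISA after 16 hr, decreased signal indicating inhibition.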
A number is an active result; i = inactive; ? = inconclusive; nt = no result shown. Sampled rows, rich in hits. Any-hit rate of the full collection: about 21%. Unless noted, calls come from the whole dose curve; as a rule, active = well fitted inhibition curve with a large enough effect; inconclusive = small, poorly fitted or top-dose-only effect; inactive = flat fitted curve, though single readings scatter.

SMILES | ClpP mod | D3 ag | TDP1 cell noCPT | TDP1 cell CPT | DRD3 antagonist | IL1B secr inh
Clc1ccc(CO/N=C/c2cccs2)cc1 | nt | i | i | i | i | nt
Nc1ccc2c(c1)nnn2-c1ccccc1 | nt | i | i | i | i | -79
O=C(c1ccc(NS(=O)(=O)c2ccc3c(c2)OCCO3)cc1)N1CCCCC1 | i | i | 21µM | ? | i | ?
Cc1sc2ncnc(NCc3ccco3)c2c1C | i | i | 16µM | 10µM | i | -59
Cc1ccc(NC(=O)Nc2cccs2)c(Cl)c1 | i | i | ? | i | i | i
Cc1cc(C)nc(Sc2ccc([N+](=O)[O-])cc2[N+](=O)[O-])n1 | i | i | 1.03µM | 1.3µM | i | -59.8
COc1cccc(CN2C(=O)c3ccccc3C2C(=O)NCCc2ccccc2)c1 (configuration not stated) | i | i | i | ? | nt | nt
COc1ccc(Cl)cc1S(=O)(=O)n1nnc2ccccc21 | i | i | i | i | i | i
Cc1ccc2[nH]c3c(=O)n(CC(=O)N4CCCC(C)C4)ncc3c2c1 (configuration not stated) | i | i | 18µM | ? | nt | nt
CC1=C(C(=O)Nc2ccccc2C)C(c2ccccn2)n2ncnc2N1 (configuration not stated) | i | i | i | i | nt | nt
CCC/C=C(\CCC)C(NC(=O)c1ccc(C(=O)OC)cc1)c1ccc(C(=O)OC)cc1 (configuration not stated) | i | i | 7.31µM | 9.2µM | i | i
CCOc1cccc(C2c3c(oc4cc(C)c(C)cc4c3=O)C(=O)N2c2nc(C)c(C)s2)c1 (configuration not stated) | i | i | i | i | nt | nt
COc1ccc(-c2cnc(SCC(=O)Nc3ccc4c(c3)OCO4)n2Cc2ccco2)cc1 | i | i | 18µM | 18µM | i | -73
CN(C)C(CNC(=O)c1cc(S(=O)(=O)N(C)c2ccc(F)cc2)ccc1Cl)c1ccco1 (configuration not stated) | i | i | 7.31µM | 9.2µM | i | i
COc1cc(OC)c2cc(C(=O)N/N=C/c3ccccc3O)[nH]c2c1 | i | i | 4.6µM | 4.6µM | i | i
Cn1nc(-c2ccccc2F)c2cc(C(=O)NCc3cccc(Cl)c3)sc21 | i | i | ? | 15µM | nt | nt
Cc1cc(C)cc(NC(=O)c2ccc(NC(=O)C3C4CC5OC(=O)C3C5C4)cc2)c1 (configuration not stated) | 32µM | i | i | i | i | i
CC1(C(=O)N2CCC(CC3CC(c4cccc(Br)c4)=NO3)(C(=O)NCC3CCCCC3)CC2)CC1 (configuration not stated) | i | i | 18µM | 18µM | i | ?
COCCCNC(=O)c1sc2nc(C)c(C(=O)Nc3ccc(Cl)cc3)c(-c3ccc(Br)cc3)c2c1N | i | i | i | ? | nt | nt
COc1cccc(/C=N/NC(=S)NC2CC3CC2C2C=CCC32)c1O (configuration not stated) | nt | i | 29.1µM | ? | i | nt
COc1ccc(CCN=C(NS(=O)(=O)c2ccc(Cl)cc2)c2ccccc2)cc1 | nt | i | ? | ? | i | -66
Cc1ccc2oc(-c3ccc(C)c(NC(=O)COc4ccc(Cl)cc4)c3)nc2c1 | i | nt | i | i | nt | nt
Cc1onc(-c2ccccc2)c1C(=O)Nc1nnc(C(C)(C)C)s1 | nt | i | i | i | i | i
Nc1cc2c(cc1[N+](=O)[O-])-c1ccccc1C2=NO | i | i | 8.2µM | 21µM | i | i
COc1ccc(-c2c(-c3ccccc3OC)oc3ccccc23)cc1F | i | i | ? | ? | i | i
SMILES | ClpP mod | D3 ag | TDP1 cell noCPT | TDP1 cell CPT | DRD3 antagonist | IL1B secr inh
CCOc1ccccc1N1CCN(Cc2cnc(-c3ccccc3)[nH]2)CC1 | nt | i | 23µM | ? | -94 | ?
O=C(CCCCCBr)N1CCC(CC2CC(c3cccc(Br)c3)=NO2)(C(=O)NCC2CCCCC2)CC1 (configuration not stated) | i | i | 21µM | ? | i | ?
COc1ccc(-c2nc3c(C(=O)NCCN(C)C)cccc3c3ccccc23)cc1 | ? | i | 4.1µM | 1.3µM | i | -100
Cc1ccc2[nH]c(CCN(C)C)c(CN3CCOCC3)c2c1 | i | i | ? | 20.6µM | i | i
CC/C(=C/c1ccccc1)c1cccc2[nH]c3c(OC)cccc3c12 | i | i | ? | 21µM | i | i
O=C(c1cc(F)c(F)cc1Cl)N1CCCc2ccccc21 | nt | i | ? | i | i | i
CN(CCOc1ccccc1)CC(=O)Nc1ccc(Cl)c(S(=O)(=O)N(C)C)c1 | nt | i | ? | i | i | -51
O=C(COC(=O)c1ccc(O)cc1)NC1CCCCCC1 | i | i | i | i | i | i
O=C(NCCc1ccc(Cl)cc1)c1cc(-c2ccccc2)n[nH]1 | i | i | i | ? | nt | nt
C#CCOCCOCCOCCNc1nc(N2CCOCC2)nc(N2CCN(C(=O)CCCCCCCCCCNC(=O)[C@H](CO)n3cc(CCCSC)nn3)CC2)n1 | i | i | ? | 23µM | i | i
Cc1cccc(S(=O)(=O)Nc2ccc3c(c2)OCCO3)c1 | i | i | ? | i | i | i
Cc1c(CN(C)C(=O)c2cc(-c3ccccc3)nc3ccc(Br)cc23)cnn1C | i | i | 10µM | 21µM | nt | nt
COc1ccc(OC)c(CNC(=O)Cc2ccc(NC(=O)N3CCCCc4ccccc43)cc2)c1 | i | i | 9.2µM | 11.6µM | nt | nt
O=C(C/C=N\OCc1ccc([N+](=O)[O-])cc1)Nc1ccc(Br)cc1 | nt | i | i | i | i | i
CN(CC1CCCO1)S(=O)(=O)c1ccc(C(=O)Nc2nc3cc4c(cc3s2)OCO4)cc1 (configuration not stated) | i | i | 10µM | 7.3µM | i | i
CCN(CCCNC(=O)c1cc2cc3ccc(OC)cc3nc2s1)c1ccccc1 | ? | i | 21µM | 16µM | nt | nt
CCCCC(=O)N(C)c1c(CC)nc2c(OCC3CCCCC3)cccn12 | i | i | 21µM | ? | i | i
COC(=O)[C@H](C)NC(=O)Nc1cccc(Br)c1 | nt | 84 | i | i | i | i
CC(C)(C)c1ccc(-c2noc(CCC(N)=O)n2)cc1 | i | i | ? | i | i | i
